According to PubChem BioAssay (NCATS):
Records with an inconclusive call do not appear. The source made the active and inactive calls. The call rests on the fitted dose curve; in most records, active means well fitted curve in the direction sought with a large enough effect; inconclusive means small, poorly fitted or top-dose-only effect, or another doubt; inactive means no such curve, though single readings can be large; an effect the other way counts as inactive or inconclusive.

Tests used:
[1] = Quantitative High-Throughput drug screen in 47 multiple myeloma cell lines against the NCATS MIPE library collection: KMM1_JCRB cell viability assay (AID 1918960); further: nearly all actives have a fitted effect of over 30% in size
Outline: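 ATP readout (CellTiter-Glo), 48 h drug incubation, 37 °C/5% CO2, 500 cells per well; normalisation to DMSO (100%) and media-only (0%) controls.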

[2] = Quantitative High-Throughput drug screen in 47 multiple myeloma cell lines against the NCATS MIPE library collection: JIM3_ECACC cell viability assay (AID 1918963; further: nearly all actives have a fitted effect of over 35% in size)
Outline: (§1)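 Myeloma cell lines, 500 cells per well, exposed to MIPE 4.0 library compounds for 48 h at 37C, 5% CO2. Viability from ATP by CellTiter-Glo luminescence; normalised to DMSO (100%) and media-only (0%) wells.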

[3] = Quantitative High-Throughput drug screen in 47 multiple myeloma cell lines against the NCATS MIPE library collection: INA6_PLB cell viability assay (AID 1918965; further: nearly all actives have a fitted effect of over 55% in size)
Outline: as §1

[4] = Quantitative High-Throughput drug screen in 47 multiple myeloma cell lines against the NCATS MIPE library collection: Karpas25_ECACC cell viability assay (AID 1918968; further: nearly all actives have a fitted effect of over 35% in size)
Outline: (§2)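 Inhibition of cell viability is measured here. Each line was plated at 500 cells per well, treated with MIPE 4.0 drugs, kept 48 hours at 37C, then assayed for ATP content by CellTiter-Glo luminescence.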

[5] = Quantitative High-Throughput drug screen in 47 multiple myeloma cell lines against the NCATS MIPE library collection: KMS12BM_JCRB cell viability assay (AID 1918971); further: nearly all actives have a fitted effect of over 35% in size
Outline: as §1

[6] = Quantitative High-Throughput drug screen in 47 multiple myeloma cell lines against the NCATS MIPE library collection: KMS12PE_JCRB cell viability assay (AID 1918972); further: nearly all actives have a fitted effect of over 30% in size
Outline: as §1

[7] = Quantitative High-Throughput drug screen in 47 multiple myeloma cell lines against the NCATS MIPE library collection: KMS20_JCRB cell viability assay (AID 1918973); further: nearly all actives have a fitted effect of over 45% in size
Outline: as §2

[8] = Quantitative High-Throughput drug screen in 47 multiple myeloma cell lines against the NCATS MIPE library collection: KMS26_JCRB cell viability assay (AID 1918975); further: nearly all actives have a fitted effect of over 45% in size
Outline: as §1

[9] = Quantitative High-Throughput drug screen in 47 multiple myeloma cell lines against the NCATS MIPE library collection: MMM1_PLB cell viability assay (AID 1918976); further: nearly all actives have a fitted effect of over 35% in size
Outline: (§3)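 500 cells/well per myeloma line exposed to pinned MIPE 4.0 compounds for 48 h at 37 °C, 5% CO2. Viability read as ATP by CellTiter-Glo luminescence, normalised to DMSO-only (100%) and media-only (0%) wells.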

[10] = Quantitative High-Throughput drug screen in 47 multiple myeloma cell lines against the NCATS MIPE library collection: NCIH929_DSMZ cell viability assay (AID 1918978); further: nearly all actives have a fitted effect of over 35% in size
Outline: as §3

[11] = Quantitative High-Throughput drug screen in 47 multiple myeloma cell lines against the NCATS MIPE library collection: OCIMY1_PLB cell viability assay (AID 1918979); further: nearly all actives have a fitted effect of over 35% in size
Outline: as §3

[12] = Quantitative High-Throughput drug screen in 47 multiple myeloma cell lines against the NCATS MIPE library collection: JJN3_DSMZ cell viability assay (AID 1918966; further: nearly all actives have a fitted effect of over 50% in size)
Outline: as §2

[13] = Quantitative High-Throughput drug screen in 47 multiple myeloma cell lines against the NCATS MIPE library collection: H1112_PLB cell viability assay (AID 1918967; further: nearly all actives have a fitted effect of over 30% in size)
Outline: as §2

[14] = Quantitative High-Throughput drug screen in 47 multiple myeloma cell lines against the NCATS MIPE library collection: KMS27_JCRB cell viability assay (AID 1918970); conditions: KMS27 myeloma cells, CellTiter-Glo ATP viability, 48 h; viability (% of DMSO): at 45.8 µM (top of the series); further: nearly all actives have a fitted effect of over 30% in size
Outline: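 KMS27_JCRB myeloma cells, 500 per well, exposed 48 h at 37 C, 5% CO2 to MIPE 4.0 compounds. Viability from ATP by CellTiter-Glo luminescence, normalized to DMSO (100%) and medium-only (0%) wells.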

[15] = Quantitative High-Throughput drug screen in 47 multiple myeloma cell lines against the NCATS MIPE library collection: KMS21BM_JCRB cell viability assay (AID 1918974); conditions: ATP luminescence, 48 h; viability: at 45.8 µM (top of the series)
Outline: as §2

[16] = Quantitative High-Throughput drug screen in 47 multiple myeloma cell lines against the NCATS MIPE library collection: MM1S_ATCC cell viability assay (AID 1918980); further: nearly all actives have a fitted effect of over 45% in size
Outline: as §3

[17] = Quantitative High-Throughput drug screen in 47 multiple myeloma cell lines against the NCATS MIPE library collection: MOLP8_DSMZ cell viability assay (AID 1918977); further: nearly all actives have a fitted effect of over 45% in size
Outline: as §3

[18] = Quantitative High-Throughput drug screen in 47 multiple myeloma cell lines against the NCATS MIPE library collection: JIM1_ECACC cell viability assay (AID 1918964)
Outline: as §2

Measured: Potency
Potency means the concentration at half of the fitted maximal effect.

Cc1nn(Cc2ccccc2Cl)c(C)c1CN(C)CC(O)COc1ccc(Cl)cc1 (configuration not stated)
active: [1] 5.9 µM | [2] 18.7 µM | [3] 20.9 µM | [4] 20.9 µM | [5] 23.5 µM | [6] 5.9 µM | [7] 11.8 µM | [8] 20.9 µM | [9] 18.7 µM | [10] 23.5 µM | [11] 18.7 µM

CC1(C)OC2CC3C4CC(F)C5=CC(=O)C=CC5(C)C4C(O)CC3(C)[C@]2(C(=O)CO)O1 (some centres not stated)
inactive: [2] | [3] | [12] | [13] | [14] | [8] | [9] | [10] | [11]
active: [1] 0.0235 µM | [4] 0.0833 µM | [15] 0.0083 µM | [16] 0.0166 µM

CC(C)(CO)[C@@H](O)C(=O)NCCC(=O)O
inactive: [1] | [2] | [12] | [13] | [4] | [14] | [5] | [6] | [10] | [11] | [16]

CCC(c1ccc(O)cc1)C(CC)c1ccc(O)cc1 (configuration not stated)
active: [13] 8.33 µM | [8] 3.72 µM | [16] 4.69 µM
inactive: [1] | [2] | [3] | [6] | [17] | [10] | [11]

Cc1ccc(S(=O)(=O)OCC(=O)Nc2ccc(C(=O)O)c(O)c2)cc1
inactive: [1]
active: [2] 23.5 µM | [3] 13.2 µM | [12] 16.6 µM | [13] 20.9 µM | [10] 7.43 µM

COc1ccc(-c2nc3ccc(C4=NNC(=O)CC4C)cc3[nH]2)cc1 (configuration not stated)
inactive: [1] | [2] | [18] | [12] | [5] | [15] | [8]
active: [16] 23.5 µM

OC(c1cc(C(F)(F)F)nc2c(C(F)(F)F)cccc12)C1CCCCN1 (configuration not stated)
active: [1] 20.9 µM | [2] 18.7 µM | [18] 16.6 µM | [3] 23.5 µM | [13] 20.9 µM | [4] 16.6 µM | [5] 26.4 µM | [7] 10.5 µM | [8] 29.6 µM | [9] 23.5 µM | [10] 20.9 µM | [16] 20.9 µM

CN[C@H]1[C@@H](O[C@@H]2[C@H](O[C@@H]3[C@@H](O)[C@@H](O)[C@@H](N=C(N)N)[C@@H](O)[C@@H]3N=C(N)N)O[C@H](C)[C@@]2(O)C=O)O[C@@H](CO)[C@@H](O)[C@H]1O
inactive: [1] | [2] | [18] | [3] | [13] | [14] | [5] | [6] | [8] | [10] | [16]

C[C@]12C=CC(=O)C=C1CC[C@@H]1[C@@H]2[C@@H](O)C[C@@]2(C)[C@@H]1CC[C@]2(O)C(=O)CO
inactive: [2] | [13] | [14] | [6] | [11]
active: [1] 0.209 µM | [3] 5.9 µM | [4] 0.296 µM | [5] 11.8 µM | [9] 0.166 µM | [17] 0.0743 µM | [10] 2.35 µM | [16] 5.26 µM

COc1ccc2c(c1)c(C1=C(c3c[nH]c4ccccc34)C(=O)NC1=O)cn2CCCN(C)C
active: [1] 23.5 µM | [2] 13.2 µM | [3] 0.526 µM | [12] 20.9 µM | [14] 18.7 µM | [6] 16.6 µM | [15] 0.469 µM | [17] 14.8 µM | [10] 23.5 µM

O=C(Nc1cccc(C(F)(F)F)c1)Nc1cc(S(=O)(=O)NC2CC2)ccc1-c1ccsc1
inactive: [1] | [18] | [6] | [11]
active: [2] 23.5 µM | [8] 16.6 µM | [9] 18.7 µM | [10] 23.5 µM | [16] 20.9 µM

COc1cc2nccc(Oc3ccc(NC(=O)Nc4ccc(F)cc4F)c(F)c3)c2cc1OC
active: [12] 20.9 µM | [5] 11.8 µM | [9] 0.0935 µM
inactive: [1] | [2] | [18] | [13] | [4] | [10]

CCCCn1c(=O)n(Cc2ccccc2F)c(=O)c2[nH]c(Cc3ccc(NC(C)=O)cc3)nc21
active: [2] 23.5 µM | [18] 0.0042 µM | [16] 20.9 µM
inactive: [1] | [13] | [14] | [6] | [10]

CN(C)N=Nc1nc[nH]c1C(N)=O
inactive: [2] | [13] | [4] | [5] | [10] | [16]
active: [1] 0.935 µM | [3] 2.64 µM | [6] 0.166 µM | [8] 20.9 µM | [9] 4.69 µM

CC(C)N(CCCNC(=O)Nc1ccc(C(C)(C)C)cc1)C[C@H]1O[C@@H](n2cc(Br)c3c(N)ncnc32)[C@H](O)[C@H]1O
active: [2] 29.6 µM | [3] 18.7 µM | [4] 14.8 µM | [8] 26.4 µM | [9] 18.7 µM | [17] 18.7 µM | [10] 23.5 µM | [16] 23.5 µM
inactive: [1] | [14] | [6]
